Inhibition data for 100 molecules are collected here from PubChem BioAssay AID1903 (Southern Research Specialized Biocontainment Screening …, 2009).

Among all 310,000 compounds or so, about 1,200 (0.39%) were called active. How the calls were made is not given here. These entries were drawn from the full list. Measured potencies and affinities stand elsewhere.

By inhibition is commonly meant the drop in the measured response relative to a control, in per cent.

The target of the assay is Large T antigen (Simian virus 40) (UniProt P03070). The experiment in a line: SV40 large T antigen inhibitors, biochemical (AID 1903). As to conditions: SV40 large T antigen ATPase/helicase inhibition assay; at 20 µM; hits give high values.
Large T antigen (Simian virus 40), sequence (P03070 whole entry, looked up): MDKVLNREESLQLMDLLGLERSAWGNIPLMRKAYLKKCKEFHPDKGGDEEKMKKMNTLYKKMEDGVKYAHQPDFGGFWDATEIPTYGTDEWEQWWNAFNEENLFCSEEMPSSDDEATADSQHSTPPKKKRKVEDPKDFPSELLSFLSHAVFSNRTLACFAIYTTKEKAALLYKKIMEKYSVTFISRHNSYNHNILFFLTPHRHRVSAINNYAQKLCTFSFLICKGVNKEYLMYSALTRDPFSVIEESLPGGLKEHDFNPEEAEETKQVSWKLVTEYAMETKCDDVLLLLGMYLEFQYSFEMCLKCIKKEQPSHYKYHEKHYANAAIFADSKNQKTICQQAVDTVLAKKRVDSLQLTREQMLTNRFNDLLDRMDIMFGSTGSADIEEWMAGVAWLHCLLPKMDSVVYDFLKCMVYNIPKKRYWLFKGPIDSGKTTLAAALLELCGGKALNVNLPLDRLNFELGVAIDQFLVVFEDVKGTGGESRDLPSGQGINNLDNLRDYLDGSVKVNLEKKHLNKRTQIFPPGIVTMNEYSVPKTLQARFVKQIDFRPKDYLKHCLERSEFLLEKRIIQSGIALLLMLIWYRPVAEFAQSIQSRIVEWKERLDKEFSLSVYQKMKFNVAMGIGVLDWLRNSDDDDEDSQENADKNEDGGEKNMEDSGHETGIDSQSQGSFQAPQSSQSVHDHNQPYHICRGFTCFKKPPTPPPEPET
With `NC(=O)c1cc(S(=O)(=O)N2CCN(c3ccc([N+](=O)[O-])cc3)CC2)cs1`, the inhibition is 14.4% (inactive).
Next, `CCOC(=O)c1cnc2cc(F)c(F)cc2c1N1CCOCC1`: 0.2% (inactive).
`O=C(COc1c(Cl)cc(Cl)cc1Cl)c1ccc(Cl)cc1`: the inhibition is 2.07% (inactive).
Next, `Cc1ccc(NS(=O)(=O)c2ccc3c(c2)oc(=O)n3C)cc1`: 6.64% (inactive).
Next, `CC(=O)Nc1ccc(NS(=O)(=O)c2ccc3c(c2)oc(=O)n3C)cc1`: 10.1% (inactive).
Next, `Cc1ccc(NC(=O)CN2C(=O)c3ccccc3S2(=O)=O)c(C)c1`: 10.7% (inactive).
Turning to `CN(C)c1ccc(C(=O)NCC2CCCO2)cc1` (stereo not given), the inhibition is 5.69% (inactive).
In the case of `COCC(=O)Nc1ccc(N(C)C)cc1`, the inhibition was 33.7% (inactive).
Next, `CN(C)c1ccc(CNCC2CCCO2)cc1` (stereo not given): 7.34% (inactive).
Next, `CCCNC(=O)C(=O)Nc1ccc(N(C)C)cc1`: 18.4% (inactive); `CC1CCN(C(=O)Cn2c(=O)n(CCCC(=O)NCc3ccco3)c(=O)c3sccc32)CC1`: 8.64% (inactive).
On to `O=C(Nc1ccccc1C(=O)Nc1ccccc1)c1cccs1`, for which the inhibition is 5.41% (inactive).
As to `Cc1c(C(=O)Nc2cc(S(=O)(=O)N3CCOCC3)ccc2N2CCOCC2)oc2ccccc12`, the inhibition is 0.37% (inactive).
Consider `CCC(CC)C(=O)Nc1nnc(S(=O)(=O)N(CC)c2ccc(OC)cc2)s1`, for which the inhibition was 3.96% (inactive).
On to `Cc1ccc(S(=O)(=O)N2CCOCC2)cc1C(=O)c1nccn1C`, for which the inhibition is 8.29% (inactive).
As to `CC1=C/C(=N\OS(=O)(=O)c2ccccc2)C=CC1=O`, the inhibition was 26.7% (inactive).
Next, `Cc1ccc(S(=O)(=O)ON=C2CCN(S(=O)(=O)c3ccccc3)CC2)cc1`: 1.39% (inactive).
Next, `CCc1nnc(NC(=O)CSc2nnc(Cc3cc(=O)[nH]c(=O)[nH]3)n2-c2ccc(OC)cc2)s1`: 3.92% (inactive); `NC(=NCCc1c[nH]c2ccccc12)NS(=O)(=O)c1ccc(F)cc1`: -1.17% (inactive).
As to `CCCNCc1cc(OC)c(OCC(=O)NCCc2ccccc2)cc1Br`, the inhibition was 6.19% (inactive).
Regarding `COc1cccc(NC(=S)N2CCCC2c2ccc(OC)c(OC)c2)c1` (stereo not given), the inhibition was 12.4% (inactive).
Take `CCn1nc(C(=O)OCc2cccc(S(=O)(=O)N(C)C)c2)c2ccccc2c1=O`: the inhibition was 8.67% (inactive).
In the case of `CN(C)S(=O)(=O)c1cccc(N2C(=O)CC3(CCCCC3)CC2=O)c1`, the inhibition was 7.26% (inactive).
Next, `Cc1ccc(-c2nn(C)c(=O)c3ccccc23)cc1S(=O)(=O)N1CCCC1`: 0.12% (inactive); `O=C(O)c1ccccc1NS(=O)(=O)c1cccc(C(F)(F)F)c1`: 9.6% (inactive).
Next, `O=c1c2ccccc2sn1-c1ccc(S(=O)(=O)N2CCCC2)cc1`: 9.42% (inactive); `O=C(O)c1ccccc1NS(=O)(=O)c1ccc2ccccc2c1`: -0.61% (inactive); `O=C1CC(c2ccc(O)c(O)c2)Oc2cc(O)cc(O)c21` (stereo not given): 45.5% (inactive).
Take `CC(C)=CCc1c(O)ccc2c1OC(c1ccc(O)c(O)c1)CC2=O` (stereo not given): the inhibition was 17% (inactive).
Next, `Cc1ccc(OCCCCN2CCC(C)CC2)c(Br)c1`: 3.72% (inactive).
Next, `O=C1/C(=C\c2ccc(Br)o2)Cc2ccccc21`: 6.99% (inactive); `Cc1ccc(C=C2C(=O)c3ccccc3C2=O)o1`: 12.7% (inactive); `O=C(COc1ccc(F)cc1F)N1CCCCCCC1`: 1.37% (inactive).
Regarding `Oc1cccc(NC(=S)Nc2ccccc2)c1`, the inhibition is 21.3% (inactive).
As for `Cc1cccc(OCC(=O)Nc2ccc(N3CCCC3)cc2)c1C`, the inhibition was -18.4% (inactive).
Next, `COc1ccc(NC(=S)NC(=O)c2ccccc2Cl)cc1`: 9.58% (inactive).
Next, `O=C(NC(=S)Nc1ccc(Cl)cc1)c1cncc(Br)c1`: 10.2% (inactive); `O=C(O)c1ccc(NC(=S)NC(=O)c2cncc(Br)c2)cc1`: 13.1% (inactive); `O=C(NC(=S)Nc1ccccc1O)c1ccccc1Cl`: 13.8% (inactive).
Next, `CCOc1ccc(-c2ccc3nnc(SCC(=O)NCC4CCCO4)n3n2)cc1` (stereo not given): 20.9% (inactive); `c1ccc2cc(Cn3ccnc3)ccc2c1`: 5.43% (inactive).
Turning to `C/C(=N\NC(=O)COc1ccc(C)cc1[N+](=O)[O-])c1cccs1`, the inhibition is 15% (inactive).
Next, `N#Cc1ccc(CSc2nc(N)cc(N)n2)cc1`: -0.44% (inactive).
As to `CC(C)CCn1c(=O)c2ccccc2n2c(CN3CCCC3)nnc12`, the inhibition is 15.1% (inactive).
As to `CC(C)CCn1c(=O)c2ccccc2n2c(CCl)nnc12`, the inhibition was 12.5% (inactive).
Next, `CCOCCCn1c(=O)c2ccccc2n2c(=S)[nH]nc12`: 31.1% (inactive); `Cn1c(=O)c2ccccc2n2c(=S)[nH]nc12`: 1.39% (inactive).
Next, `O=C(Nc1ccc(S(=O)(=O)Nc2ncccn2)cc1)c1cnc(Cl)c(Cl)c1`: 24.8% (inactive); `Cc1ccn(CCC(=O)Nc2ccc(-c3ccno3)cc2)n1`: 10.3% (inactive); `C=C(c1cccc2ccccc12)P(=O)(O)O`: 8.15% (inactive).
Next, `CCOC(=O)c1c(NC(=O)COC(=O)c2nc(Cl)ccc2Cl)sc(C(=O)N(C)C)c1C`: 3.76% (inactive); `Cc1ccc(NC(=O)c2ccc(COc3ccccc3)o2)nc1`: -5.11% (inactive).
With `Cc1ccc(Nc2nc(-c3c(C)nc4ncccn34)cs2)cc1`, the inhibition is 17.2% (inactive).
Regarding `Fc1ccc(Nc2nc(-c3cccnc3)cs2)cc1`, the inhibition is 6.02% (inactive).
On to `CCN(CC)c1ccc(Nc2nc(-c3cccnc3)cs2)cc1`, for which the inhibition was 20.5% (inactive).
Regarding `Cc1nc2ncccn2c1-c1csc(Nc2ccccc2)n1`, the inhibition was 16.1% (inactive).
Next, `O=S(=O)(c1cccs1)N1CCC2(CC1)OCCN2S(=O)(=O)c1ccccc1`: 11.8% (inactive); `CN(Cc1c(C(=O)N/N=C/c2ccccc2)nnn1-c1nonc1N)c1ccccc1`: -1.98% (inactive).
Take `Cc1c(C(=O)N2CC(C)OC(C)C2)[nH]c2ccc(Br)cc12` (stereo not given): the inhibition is 0.93% (inactive).
Regarding `CCOC(=O)C(NCc1ccc(OC)cc1)(NC(C)=O)C(F)(F)F` (stereo not given), the inhibition was 0.08% (inactive).
Consider `O=Cc1ccccc1OCCOc1ccc([N+](=O)[O-])cc1`, for which the inhibition was 26.7% (inactive).
Turning to `O=C1NC(=O)/C(=C\c2ccccc2OCc2ccc([N+](=O)[O-])cc2)N1`, the inhibition was 16% (inactive).
Turning to `C=CCn1c(-c2cccc(Cl)c2)n[nH]c1=S`, the inhibition was 4.07% (inactive).
Next, `CCCCCC(=O)NNC(=S)NC(C)=O`: 7.61% (inactive).
Next, `COc1cc(NC(=O)CN2CCN(S(=O)(=O)c3ccc(C(C)C)cc3)CC2)cc(OC)c1`: 4.71% (inactive); `CC(C)(C)C(=O)CN1CCN(S(=O)(=O)c2ccc(F)cc2)CC1`: 1.15% (inactive).
Next, `Cc1ccc(S(=O)(=O)N2CCN(Cc3cc(C(C)C)ccc3O)CC2)cc1`: -1.91% (inactive); `CCOc1ccc(C(=O)CN2CCN(S(=O)(=O)c3ccc(F)cc3)CC2)cc1`: 6.42% (inactive).
On to `Cc1ccc(C)c(NC(=O)CN(C)C(=O)c2cc3c(s2)CCCCC3)c1`, for which the inhibition is 17% (inactive).
For the molecule `C=CCNC(=O)COCc1cc(-c2ccc3c(c2)OCO3)on1`, the inhibition was 7.76% (inactive).
For `CN(C)C(=O)CSc1nnc(-c2ccc(S(=O)(=O)N3CCCC3)cc2)n1C`, the inhibition is -1.24% (inactive).
Next, `C/C(=N/OC(=O)CC(C)C)c1cc(-c2ccc(Cl)cc2)no1`: 4.31% (inactive); `O=C(CCN1CCOCC1)N/N=C/c1cc([N+](=O)[O-])ccc1OC(F)F`: 5.27% (inactive).
As for `Cc1ccccc1-c1nnn(CC(=O)N2CCN(C(=O)c3ccco3)CC2)n1`, the inhibition was 14.3% (inactive).
Consider `CCCOc1ccc(C(=O)Nn2c(C)nc3ccccc3c2=O)cc1`, for which the inhibition is 1.86% (inactive).
On to `Nc1ncnc(N)c1N=Nc1ccccc1`, for which the inhibition is 8.05% (inactive).
Next, `Nc1ncc(Br)cc1N=Cc1ccccc1`: 9.46% (inactive); `C=CCN(C(=O)c1ccccc1)c1ccc(OC)cc1`: -2.78% (inactive); `O=C(c1ccco1)N1CCN(C(=O)c2cc(-c3ccc(F)cc3)no2)CC1`: 8.37% (inactive).
Next, `CC(C)CNC(=O)c1cc(-c2ccc3c(c2)OCO3)on1`: 4.96% (inactive).
As for `COc1ccc2c(c1)S(=O)(=O)c1ccccc1N2`, the inhibition was 1.87% (inactive).
Next, `O=C(CSc1nnc(-c2ccccc2)n1-c1ccccc1)N1c2ccccc2Sc2ccccc21`: 4.91% (inactive).
Next, `Cc1nc(SCC(=O)N2c3ccccc3Sc3ccccc32)n[nH]1`: 12.6% (inactive); `O=C(O)CCc1ccc(S(=O)(=O)Nc2ccccc2C(=O)NCCc2ccccc2)cc1`: 6.21% (inactive); `CCOC(=O)C(CN1CCCC1)c1ccccc1` (stereo not given): 6.65% (inactive).
Next, `COc1cccc(/C=N/NC(=O)C(=O)N2CCCCCC2)c1O`: 28.6% (inactive); `CCCc1cc(=O)[nH]c(N/N=C/C=C\c2ccccc2)n1`: 6.47% (inactive).
For the molecule `Cc1cc(C)nc(N/N=C/c2c[nH]c3ccccc23)n1`, the inhibition was 33.8% (inactive).
As to `Cc1cc(N/N=C/c2c[nH]c3ccccc23)c2ccccc2n1`, the inhibition is 5.53% (inactive).
Consider `O=C(N/N=C/c1c[nH]c2ccccc12)c1cccc(O)c1`, for which the inhibition was 16% (inactive).
For the molecule `O=C(N/N=C\c1c[nH]c2ccccc12)c1ccc(O)cc1`, the inhibition is 18% (inactive).
Next, `Cc1cc(C)c(COCc2cc(/C=N/O)c(C)cc2C)cc1/C=N/O`: -0.28% (inactive).
Next, `C=CCN1C(=O)C(Cc2ccccc2)SC1=Nc1ccc(C(=O)O)cc1` (stereo not given): 25.5% (inactive).
In the case of `C/C(=N\NC(=O)c1ccc(N)cc1)C1CC1`, the inhibition was 9.62% (inactive).
Next, `CCN1CCN(C(=O)Cn2ncc3c([nH]c4ccc(C)cc43)c2=O)CC1`: 9.03% (inactive); `Cc1cccc(NC(=S)NCc2ccc3c(c2)cc(C)n3C)c1C`: 5.14% (inactive).
Next, `Cc1ccnc(SCc2cc(=O)c(OC(=O)c3ccc(S(=O)(=O)N(C)C)cc3)co2)n1`: 15.9% (inactive).
Next, `Cc1cc(C)nc(SCc2cc(=O)c(OC(=O)c3ccc(S(=O)(=O)N(C)C)cc3)co2)n1`: 22.4% (inactive); `Cc1ccnc(SCc2cc(=O)c(OC(=O)c3ccc(S(=O)(=O)N4CCCC4)cc3)co2)n1`: 48.9% (inactive); `Cc1cc(C)nc(SCc2cc(=O)c(OC(=O)c3ccc(Cl)c([N+](=O)[O-])c3)co2)n1`: 9.56% (inactive).
